Results filed as inconclusive are left out. Active and inactive are the calls of the source. How the source made its calls: active means hit-call score of the fitted dose curve at least 0.9, where 1 is the maximum; inconclusive means response in the unintended direction; inactive means score below 0.9.
biological target: rat Adrenergic Receptor, Alpha 2 (Adra2), Non-selective Binding, Adra2a (gene 25083) (UniProt P22909); test: NVS_GPCR_rAdra2_NonSelective: NovaScreen (NVS) G Protein-Coupled Receptor Assay for rat Adrenergic Receptor, Alpha 2 (Adra2), Non-selective Binding (AID 2283299)
Outline: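 Rat cortical membranes, radioligand competitive displacement read by filter-based scintillation counting 1.25 hours after dosing. Primary screen in duplicate at 25 uM; actives followed up in concentration series.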

Chain of rat Adrenergic Receptor, Alpha 2 (Adra2), Non-selective Binding, Adra2a (gene 25083) (P22909 whole entry, looked up): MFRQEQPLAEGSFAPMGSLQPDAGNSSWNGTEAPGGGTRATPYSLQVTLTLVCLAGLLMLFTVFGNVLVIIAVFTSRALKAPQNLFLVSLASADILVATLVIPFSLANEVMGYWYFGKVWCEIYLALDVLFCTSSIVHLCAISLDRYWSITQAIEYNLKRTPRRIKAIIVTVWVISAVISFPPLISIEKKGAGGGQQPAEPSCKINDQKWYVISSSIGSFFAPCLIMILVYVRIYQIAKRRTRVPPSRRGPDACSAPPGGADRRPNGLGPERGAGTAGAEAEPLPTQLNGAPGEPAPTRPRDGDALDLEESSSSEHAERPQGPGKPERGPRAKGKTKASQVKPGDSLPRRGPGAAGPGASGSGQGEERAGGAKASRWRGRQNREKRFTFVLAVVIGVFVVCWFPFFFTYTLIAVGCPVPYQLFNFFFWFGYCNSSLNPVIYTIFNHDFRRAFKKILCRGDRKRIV

Question: With `Nc1cccc2c(N)cccc12` as the compound, how does the AC50 read?
Answer: 16.8 µM (active)

Question: How did the outcome turn out when `NC(=O)N(O)[C@@H]1C=C[C@H](Oc2cccc(Oc3ccc(F)cc3)c2)C1` was run?
Answer: inactive

Question: For `Cc1oc(-c2ccccc2)nc1CCOc1ccc(C[C@H](Nc2ccccc2C(=O)c2ccccc2)C(=O)O)cc1`, which AC50 is on record?
Answer: 35.6 µM (active)

Question: For `CCCOc1sc(C(=O)N2CCC(c3cc(CN)ccc3F)CC2)c(C)c1Br`, which AC50 is on record?
Answer: 23.2 µM (active)

Question: `CCN(CC)CCNc1ccc(CNC=O)c2sc3ccc(OC)cc3c(=O)c12` was tested. Which AC50 did it give?
Answer: 13.6 µM (active)

biological target: rat Gamma-Aminobutyric Acid Type B Receptor (GABBR), Gabbr1 (gene 81657) (UniProt Q9Z0U4); test: NVS_GPCR_rGABBR: NovaScreen (NVS) G Protein-Coupled Receptor Assay for rat Gamma-Aminobutyric Acid Type B Receptor (GABBR) (AID 2283301)
Experimental: NVS_GPCR_rGABBR is a biochemical, single-readout assay that uses extracted gene-proteins from Rat cortical membranes in a tissue-based cell-free assay. Measurements were taken 1 hour after chemical dosing in a 96-well plate.NVS_GPCR_rGABBR is one of one assay component(s) measured or calculated from the NVS_GPCR_rGABBR assay. It is designed to make measurements of radioligand binding, a form of binding reporter, as detected with scintillation counting signals by Filter-based radiodetection technology.Data from the assay component NVS_GPCR_rGABBR was analyzed into 1 assay endpoint. This assay endpoint, NVS_GPCR_rGABBR, was analyzed in the positive analysis fitting direction relative to DMSO as the negative control and baseline of activity. Using a type of binding reporter, loss-of-signal activity can be used to understand changes in the binding as they relate to the gene Gabbr1. Furthermore, this assay endpoint can be referred to as a primary readout, because the performed assay has only produced 1 assay endpoint. To generalize the intended target to other relatable targets, this assay endpoint is annotated to the gpcr intended target family, where the subfamily is metabotropic glutamate receptor.
Binding assays used specific radioligands (tritiated, iodinated) with non-radioactive competitive displacement ligands in agonist or antagonist protocols (as indicated) and various reference compounds and inhibitors to titrate specific binding to receptors and transporters. Most enzyme assays (CYPs, kinases, phosphatases, proteases, HDACs) used recombinant protein and specific substrates (fluorescence mostly, some colorimetric and radioactive) and inhibitors, followed by a biochemical separation of substrate and product. All assays for the biochemical HTS were initially run in duplicate at a single concentration (10 uM for CYP450 assays and 25 uM for all others). […]

Chain of rat Gamma-Aminobutyric Acid Type B Receptor (GABBR), Gabbr1 (gene 81657) (Q9Z0U4 whole entry, looked up): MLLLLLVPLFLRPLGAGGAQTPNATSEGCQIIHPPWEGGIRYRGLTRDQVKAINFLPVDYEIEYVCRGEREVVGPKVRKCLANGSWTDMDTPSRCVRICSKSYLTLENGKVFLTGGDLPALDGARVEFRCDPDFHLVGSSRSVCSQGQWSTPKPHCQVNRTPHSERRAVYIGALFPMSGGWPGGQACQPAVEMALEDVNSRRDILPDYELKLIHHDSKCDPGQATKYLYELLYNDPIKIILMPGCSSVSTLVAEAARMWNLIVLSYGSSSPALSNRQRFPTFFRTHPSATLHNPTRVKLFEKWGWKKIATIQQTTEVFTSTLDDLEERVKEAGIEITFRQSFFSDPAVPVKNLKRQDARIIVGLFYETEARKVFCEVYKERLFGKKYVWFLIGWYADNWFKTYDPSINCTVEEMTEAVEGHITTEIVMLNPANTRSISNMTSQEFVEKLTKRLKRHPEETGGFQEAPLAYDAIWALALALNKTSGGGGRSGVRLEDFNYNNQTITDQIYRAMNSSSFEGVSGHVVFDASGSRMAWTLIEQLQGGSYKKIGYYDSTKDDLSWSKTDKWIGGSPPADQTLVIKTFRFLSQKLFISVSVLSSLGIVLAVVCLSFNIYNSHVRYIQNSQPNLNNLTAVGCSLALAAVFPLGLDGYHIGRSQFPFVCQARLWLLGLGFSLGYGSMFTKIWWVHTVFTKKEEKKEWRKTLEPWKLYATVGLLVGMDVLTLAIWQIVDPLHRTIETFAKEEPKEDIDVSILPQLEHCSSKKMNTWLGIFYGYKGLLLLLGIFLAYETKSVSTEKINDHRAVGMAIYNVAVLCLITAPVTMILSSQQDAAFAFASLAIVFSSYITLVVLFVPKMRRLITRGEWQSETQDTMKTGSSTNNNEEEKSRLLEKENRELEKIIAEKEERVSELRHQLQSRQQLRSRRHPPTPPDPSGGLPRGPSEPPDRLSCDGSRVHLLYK

Question: `Cc1cc(CCN2CCN(c3nsc4ccccc34)CC2)cc2c1NC(=O)CC2(C)C` was tested. Which outcome did it give?
Answer: inactive

Question: `NC(=O)N1C(=O)C(C(=O)c2cc(Cl)cs2)c2cc(F)c(Cl)cc21` (stereo not drawn) was tested. Which outcome did it give?
Answer: inactive

Question: For `Cc1oc(-c2ccccc2)nc1CCOc1ccc(C[C@H](Nc2ccccc2C(=O)c2ccccc2)C(=O)O)cc1`, which outcome is on record?
Answer: inactive

From PubChem BioAssay (EPA / NIEHS)
